# According to PMC7862700, “An all-to-all approach to the identification of sequence-specific readers for epigenetic DNA modifications on cytosine”:
# Key:
# Experiment in all cases: DAPPL (digital affinity profiling via proximity ligation, sequencing); 10 mM Tris-HCl pH 7.5, 50 mM NaCl, 1 mM DTT, 4% glycerol, room temperature, 30 min; GST-TFs on glutathione beads, 16-mer random dsDNA library, 0.1% formaldehyde crosslink after washing; high values mean tight binding
# FEV = target: T1, FEV (Homo sapiens, UniProt Q99581 1-238); settings: protein: recombinant; tags: N-terminal GST; dsDNA, one strand shown
# T1 sequence: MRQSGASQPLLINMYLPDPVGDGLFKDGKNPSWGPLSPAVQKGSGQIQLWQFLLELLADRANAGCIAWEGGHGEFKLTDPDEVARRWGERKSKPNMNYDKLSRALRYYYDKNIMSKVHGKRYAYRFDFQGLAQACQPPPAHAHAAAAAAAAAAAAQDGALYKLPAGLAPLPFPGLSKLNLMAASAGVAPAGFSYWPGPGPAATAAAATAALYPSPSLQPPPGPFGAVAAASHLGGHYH
# Summary of the method: (§1)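 Binding signal is each hexamer's read frequency for a factor divided by its frequency in the tag-only sample. The factors were GST-fused human transcription factors from yeast, captured on glutathione beads, DNA-barcoded and pooled with that sample. Pools were incubated with 200 nmole of a random double-stranded 16-mer DNA library in Tris/NaCl/DTT/glycerol buffer at room temperature for 30 min, then washed, crosslinked with 0.1% formaldehyde, proximity-ligated with BsaI/T4 ligase (1 h, 37 °C), PCR-amplified and sequenced on an Illumina NextSeq500.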
# ETV5 = ETV5 (Homo sapiens, UniProt P41161 1-510); settings: protein: recombinant; tags: N-terminal GST; dsDNA, one strand shown
# Summary of the method: as §1
# HSF1 = HSF1 (Homo sapiens, UniProt Q00613 1-529); settings: protein: recombinant; tags: N-terminal GST; chain copies: 3; dsDNA, one strand shown
# Summary of the method: as §1
# SPIC = target: T2, SPIC (Homo sapiens, UniProt Q8N5J4 1-248); settings: protein: recombinant; tags: N-terminal GST; dsDNA, one strand shown
# T2 sequence: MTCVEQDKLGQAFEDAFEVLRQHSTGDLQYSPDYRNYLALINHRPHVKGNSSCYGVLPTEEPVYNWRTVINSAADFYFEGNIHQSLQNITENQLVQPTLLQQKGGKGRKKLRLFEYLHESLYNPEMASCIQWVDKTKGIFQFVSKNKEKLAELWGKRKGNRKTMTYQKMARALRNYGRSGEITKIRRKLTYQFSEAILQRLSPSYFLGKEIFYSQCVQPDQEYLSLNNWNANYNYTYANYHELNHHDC
# Summary of the method: as §1
# ELF4 = ELF4 (Homo sapiens, UniProt Q99607 1-663); settings: protein: recombinant; tags: N-terminal GST; dsDNA, one strand shown
# Summary of the method: as §1
# ELK4 = target: T3, ELK4 (Homo sapiens, UniProt P28324-2 1-405); settings: protein: recombinant; tags: N-terminal GST; dsDNA, one strand shown
# T3 sequence: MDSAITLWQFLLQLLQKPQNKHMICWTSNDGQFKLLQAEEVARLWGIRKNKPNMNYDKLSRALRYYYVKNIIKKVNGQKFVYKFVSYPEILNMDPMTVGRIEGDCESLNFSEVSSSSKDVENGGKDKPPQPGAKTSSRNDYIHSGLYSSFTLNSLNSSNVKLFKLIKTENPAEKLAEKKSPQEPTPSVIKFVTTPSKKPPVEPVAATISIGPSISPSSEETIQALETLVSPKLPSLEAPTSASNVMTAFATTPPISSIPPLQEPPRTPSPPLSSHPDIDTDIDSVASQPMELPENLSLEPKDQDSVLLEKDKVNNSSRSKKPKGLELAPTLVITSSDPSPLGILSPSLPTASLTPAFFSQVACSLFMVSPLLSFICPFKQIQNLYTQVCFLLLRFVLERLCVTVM
# Summary of the method: as §1
# ETV2 = target: T4, ETV2 (Homo sapiens, UniProt O00321 1-342); settings: protein: recombinant; tags: N-terminal GST; dsDNA, one strand shown
# T4 sequence: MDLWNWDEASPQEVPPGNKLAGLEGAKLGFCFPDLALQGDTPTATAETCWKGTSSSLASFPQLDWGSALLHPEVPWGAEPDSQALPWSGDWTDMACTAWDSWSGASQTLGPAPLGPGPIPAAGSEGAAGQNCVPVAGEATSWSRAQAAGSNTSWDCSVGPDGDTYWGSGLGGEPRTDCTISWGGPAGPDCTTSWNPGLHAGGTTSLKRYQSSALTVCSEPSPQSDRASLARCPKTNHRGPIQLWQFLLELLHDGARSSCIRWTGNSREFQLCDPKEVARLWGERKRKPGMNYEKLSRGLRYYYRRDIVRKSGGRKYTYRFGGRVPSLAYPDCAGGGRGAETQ
# Summary of the method: as §1
# ELF3 = target: T5, ELF3 (Homo sapiens, UniProt P78545 1-371); settings: protein: recombinant; tags: N-terminal GST; dsDNA, one strand shown
# T5 sequence: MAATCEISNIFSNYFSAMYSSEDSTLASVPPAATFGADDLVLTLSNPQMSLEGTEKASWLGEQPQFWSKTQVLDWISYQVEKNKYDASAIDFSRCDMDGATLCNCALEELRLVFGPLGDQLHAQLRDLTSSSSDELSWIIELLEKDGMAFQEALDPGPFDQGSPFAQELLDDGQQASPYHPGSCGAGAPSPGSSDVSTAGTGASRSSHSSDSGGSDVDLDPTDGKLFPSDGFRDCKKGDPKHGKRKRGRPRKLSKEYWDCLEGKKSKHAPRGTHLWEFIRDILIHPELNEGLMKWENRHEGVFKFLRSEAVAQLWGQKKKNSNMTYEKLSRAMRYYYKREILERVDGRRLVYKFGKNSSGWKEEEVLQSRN
# Summary of the method: as §1
# CRX = CRX (Homo sapiens, UniProt O43186 1-299); settings: protein: recombinant; tags: N-terminal GST; dsDNA, one strand shown
# Summary of the method: as §1
# ETV1 = ETV1 (Homo sapiens, UniProt P50549 1-477); settings: protein: recombinant; tags: N-terminal GST; dsDNA, one strand shown
# Summary of the method: as §1
# ERF = target: T6, ERF (Homo sapiens, UniProt P50548 1-548); settings: protein: recombinant; tags: N-terminal GST; dsDNA, one strand shown
# T6 sequence: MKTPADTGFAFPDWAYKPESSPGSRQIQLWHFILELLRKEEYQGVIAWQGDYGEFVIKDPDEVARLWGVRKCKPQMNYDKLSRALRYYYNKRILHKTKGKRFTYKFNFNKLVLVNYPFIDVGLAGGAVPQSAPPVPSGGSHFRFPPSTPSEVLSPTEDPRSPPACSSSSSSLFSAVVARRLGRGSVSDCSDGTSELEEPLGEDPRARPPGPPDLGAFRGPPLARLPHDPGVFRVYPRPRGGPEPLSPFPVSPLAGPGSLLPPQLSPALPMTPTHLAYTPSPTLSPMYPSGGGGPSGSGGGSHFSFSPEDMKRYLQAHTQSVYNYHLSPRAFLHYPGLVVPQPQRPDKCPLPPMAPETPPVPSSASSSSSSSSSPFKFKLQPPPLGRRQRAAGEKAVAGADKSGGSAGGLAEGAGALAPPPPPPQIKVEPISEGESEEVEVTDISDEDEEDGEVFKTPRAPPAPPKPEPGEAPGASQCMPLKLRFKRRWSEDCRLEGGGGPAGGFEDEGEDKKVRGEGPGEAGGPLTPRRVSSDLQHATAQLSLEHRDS
# Summary of the method: as §1
# ETV3L = target: T7, ETV3L (Homo sapiens, UniProt Q6ZN32 1-361); settings: protein: recombinant; tags: N-terminal GST; dsDNA, one strand shown
# T7 sequence: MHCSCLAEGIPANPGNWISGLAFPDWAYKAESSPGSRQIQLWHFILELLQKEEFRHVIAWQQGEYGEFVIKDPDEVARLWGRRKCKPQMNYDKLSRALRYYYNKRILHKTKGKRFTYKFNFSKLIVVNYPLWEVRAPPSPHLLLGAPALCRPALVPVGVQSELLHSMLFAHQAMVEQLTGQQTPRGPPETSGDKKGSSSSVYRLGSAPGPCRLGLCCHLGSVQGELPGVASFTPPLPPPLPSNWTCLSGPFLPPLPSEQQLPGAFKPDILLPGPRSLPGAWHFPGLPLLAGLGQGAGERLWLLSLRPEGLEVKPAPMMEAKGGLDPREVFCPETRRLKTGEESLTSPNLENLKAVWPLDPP
# Summary of the method: as §1
# ETS2 = target: T8, ETS2 (Homo sapiens, UniProt P15036 1-469); settings: protein: recombinant; tags: N-terminal GST; dsDNA, one strand shown
# T8 sequence: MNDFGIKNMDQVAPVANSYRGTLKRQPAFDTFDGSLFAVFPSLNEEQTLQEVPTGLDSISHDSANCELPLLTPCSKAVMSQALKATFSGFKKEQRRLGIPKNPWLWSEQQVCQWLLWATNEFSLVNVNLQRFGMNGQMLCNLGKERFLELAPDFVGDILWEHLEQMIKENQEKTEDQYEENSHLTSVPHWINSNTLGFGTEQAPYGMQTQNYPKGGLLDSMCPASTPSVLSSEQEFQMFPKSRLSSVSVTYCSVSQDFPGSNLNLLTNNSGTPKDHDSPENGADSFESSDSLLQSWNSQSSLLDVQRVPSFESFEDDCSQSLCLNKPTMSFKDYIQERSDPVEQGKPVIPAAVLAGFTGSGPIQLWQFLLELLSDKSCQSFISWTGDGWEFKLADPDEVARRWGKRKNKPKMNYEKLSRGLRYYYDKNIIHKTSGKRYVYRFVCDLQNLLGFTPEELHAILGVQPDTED
# Summary of the method: as §1
# SPDEF = target: T9, SPDEF (Homo sapiens, UniProt O95238 1-335); settings: protein: recombinant; tags: N-terminal GST; dsDNA, one strand shown
# T9 sequence: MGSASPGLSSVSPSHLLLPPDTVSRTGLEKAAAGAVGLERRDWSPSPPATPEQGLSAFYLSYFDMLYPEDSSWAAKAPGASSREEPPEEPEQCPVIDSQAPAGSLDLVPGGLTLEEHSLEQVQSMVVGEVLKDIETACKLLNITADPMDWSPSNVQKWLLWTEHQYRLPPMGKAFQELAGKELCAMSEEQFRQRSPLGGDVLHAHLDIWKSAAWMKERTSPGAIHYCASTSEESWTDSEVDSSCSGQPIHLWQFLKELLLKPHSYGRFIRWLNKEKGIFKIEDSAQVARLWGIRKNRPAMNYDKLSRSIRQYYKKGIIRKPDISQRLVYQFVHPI
# Summary of the method: as §1
# ETV7 = target: T10, ETV7 (Homo sapiens, UniProt Q9Y603 1-341); settings: protein: recombinant; tags: N-terminal GST; dsDNA, one strand shown
# T10 sequence: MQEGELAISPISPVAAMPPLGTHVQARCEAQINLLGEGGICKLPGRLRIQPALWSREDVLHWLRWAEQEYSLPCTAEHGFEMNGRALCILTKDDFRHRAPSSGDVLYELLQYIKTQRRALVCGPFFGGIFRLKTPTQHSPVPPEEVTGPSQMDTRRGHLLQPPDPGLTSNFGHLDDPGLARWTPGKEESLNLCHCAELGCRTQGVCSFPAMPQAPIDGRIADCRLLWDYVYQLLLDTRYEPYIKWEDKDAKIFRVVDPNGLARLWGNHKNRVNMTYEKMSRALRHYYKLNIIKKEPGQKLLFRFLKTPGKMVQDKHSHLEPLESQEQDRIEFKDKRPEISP
# Summary of the method: as §1
# ELF5 = target: T11, ELF5 (Homo sapiens, UniProt Q9UKW6-2 1-255); settings: protein: recombinant; tags: N-terminal GST; dsDNA, one strand shown
# T11 sequence: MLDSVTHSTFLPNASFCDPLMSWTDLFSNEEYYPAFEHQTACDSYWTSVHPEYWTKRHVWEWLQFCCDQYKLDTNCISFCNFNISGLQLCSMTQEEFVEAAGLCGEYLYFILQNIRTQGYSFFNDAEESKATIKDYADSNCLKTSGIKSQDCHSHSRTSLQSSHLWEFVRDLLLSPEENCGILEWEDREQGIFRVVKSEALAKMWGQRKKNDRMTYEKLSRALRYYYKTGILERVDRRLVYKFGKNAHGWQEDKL
# Summary of the method: as §1
# ETV3 = target: T12, ETV3 (Homo sapiens, UniProt P41162-2 1-143); settings: protein: recombinant; tags: N-terminal GST; dsDNA, one strand shown
# T12 sequence: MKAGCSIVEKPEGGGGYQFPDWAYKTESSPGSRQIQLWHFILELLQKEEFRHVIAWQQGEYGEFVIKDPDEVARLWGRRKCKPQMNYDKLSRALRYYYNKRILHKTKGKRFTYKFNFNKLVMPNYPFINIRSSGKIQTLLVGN
# Summary of the method: as §1
# ETV6 = ETV6 (Homo sapiens, UniProt P41212 1-452); settings: protein: recombinant; tags: N-terminal GST; dsDNA, one strand shown
# Summary of the method: as §1
# Chain of ETV6 (P41212 whole entry): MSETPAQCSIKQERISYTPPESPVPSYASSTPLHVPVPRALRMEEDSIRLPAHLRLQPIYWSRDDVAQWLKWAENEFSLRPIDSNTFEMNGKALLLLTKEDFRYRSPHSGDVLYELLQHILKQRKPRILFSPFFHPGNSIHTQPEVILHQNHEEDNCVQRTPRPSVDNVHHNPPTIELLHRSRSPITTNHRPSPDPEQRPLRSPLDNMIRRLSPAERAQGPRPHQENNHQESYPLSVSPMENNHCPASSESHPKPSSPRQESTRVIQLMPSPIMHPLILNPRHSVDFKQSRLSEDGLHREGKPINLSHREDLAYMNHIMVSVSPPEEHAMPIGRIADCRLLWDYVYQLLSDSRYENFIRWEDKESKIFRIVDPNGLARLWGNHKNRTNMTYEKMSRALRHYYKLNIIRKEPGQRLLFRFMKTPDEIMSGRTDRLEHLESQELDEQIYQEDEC
# Chain of ETV1 (P50549 whole entry): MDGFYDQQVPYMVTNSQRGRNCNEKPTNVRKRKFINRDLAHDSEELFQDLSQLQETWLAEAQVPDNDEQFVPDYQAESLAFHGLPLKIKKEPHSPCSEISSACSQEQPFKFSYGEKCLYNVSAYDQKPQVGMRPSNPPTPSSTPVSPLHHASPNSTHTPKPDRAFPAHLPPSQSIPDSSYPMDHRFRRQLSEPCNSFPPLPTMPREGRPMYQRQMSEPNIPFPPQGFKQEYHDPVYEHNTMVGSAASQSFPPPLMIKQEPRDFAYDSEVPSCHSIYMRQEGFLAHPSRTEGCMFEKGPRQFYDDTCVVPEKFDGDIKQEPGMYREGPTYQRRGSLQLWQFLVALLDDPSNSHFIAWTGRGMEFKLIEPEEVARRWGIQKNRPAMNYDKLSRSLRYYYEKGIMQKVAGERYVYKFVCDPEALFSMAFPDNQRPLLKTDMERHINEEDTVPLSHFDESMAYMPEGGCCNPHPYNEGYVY
# Chain of HSF1 (Q00613 whole entry): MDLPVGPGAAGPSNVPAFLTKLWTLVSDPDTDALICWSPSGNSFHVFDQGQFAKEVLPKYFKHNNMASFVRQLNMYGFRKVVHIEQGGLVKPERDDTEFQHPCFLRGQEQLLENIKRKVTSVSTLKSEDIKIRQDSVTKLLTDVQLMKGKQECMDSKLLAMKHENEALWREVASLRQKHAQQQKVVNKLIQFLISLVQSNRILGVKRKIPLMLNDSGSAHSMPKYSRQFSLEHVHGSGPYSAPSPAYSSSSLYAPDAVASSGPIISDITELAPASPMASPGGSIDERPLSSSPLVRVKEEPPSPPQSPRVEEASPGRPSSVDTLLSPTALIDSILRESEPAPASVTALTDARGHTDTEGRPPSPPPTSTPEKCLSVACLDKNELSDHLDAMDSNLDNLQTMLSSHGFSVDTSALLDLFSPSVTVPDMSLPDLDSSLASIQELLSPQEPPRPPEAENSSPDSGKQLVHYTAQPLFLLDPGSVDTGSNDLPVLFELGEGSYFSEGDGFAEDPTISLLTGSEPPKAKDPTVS
# Chain of ETV5 (P41161 whole entry): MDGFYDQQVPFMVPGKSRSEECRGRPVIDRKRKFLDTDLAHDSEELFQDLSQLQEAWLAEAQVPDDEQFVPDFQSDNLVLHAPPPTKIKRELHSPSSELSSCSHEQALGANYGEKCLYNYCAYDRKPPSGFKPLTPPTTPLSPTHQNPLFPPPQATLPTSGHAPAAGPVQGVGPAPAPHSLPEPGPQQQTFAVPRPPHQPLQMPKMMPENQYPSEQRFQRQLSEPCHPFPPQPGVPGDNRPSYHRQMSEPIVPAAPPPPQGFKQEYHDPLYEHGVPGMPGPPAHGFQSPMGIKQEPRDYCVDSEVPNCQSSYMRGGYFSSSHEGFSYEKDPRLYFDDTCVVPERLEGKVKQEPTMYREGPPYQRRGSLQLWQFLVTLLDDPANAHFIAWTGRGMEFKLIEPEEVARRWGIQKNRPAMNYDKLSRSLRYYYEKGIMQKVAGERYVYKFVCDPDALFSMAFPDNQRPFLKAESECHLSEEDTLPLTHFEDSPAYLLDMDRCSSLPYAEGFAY
# Chain of ELF4 (Q99607 whole entry): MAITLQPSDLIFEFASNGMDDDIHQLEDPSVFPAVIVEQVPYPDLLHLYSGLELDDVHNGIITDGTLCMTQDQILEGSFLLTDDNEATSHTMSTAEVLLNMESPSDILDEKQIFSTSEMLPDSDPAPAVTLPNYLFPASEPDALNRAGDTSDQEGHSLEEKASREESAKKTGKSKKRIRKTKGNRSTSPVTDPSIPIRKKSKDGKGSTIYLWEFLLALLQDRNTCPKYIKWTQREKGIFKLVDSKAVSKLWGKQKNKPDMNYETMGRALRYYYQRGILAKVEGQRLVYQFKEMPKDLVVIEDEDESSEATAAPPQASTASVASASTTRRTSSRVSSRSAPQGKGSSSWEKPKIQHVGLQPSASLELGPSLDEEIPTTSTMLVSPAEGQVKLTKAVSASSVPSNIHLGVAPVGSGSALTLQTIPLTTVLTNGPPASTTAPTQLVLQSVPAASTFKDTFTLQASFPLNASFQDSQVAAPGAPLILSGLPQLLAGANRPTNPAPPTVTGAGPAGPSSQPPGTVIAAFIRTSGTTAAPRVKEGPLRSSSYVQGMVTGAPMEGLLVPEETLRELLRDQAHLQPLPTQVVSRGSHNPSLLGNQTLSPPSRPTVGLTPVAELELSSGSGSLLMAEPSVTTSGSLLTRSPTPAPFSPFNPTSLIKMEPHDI
# Chain of CRX (O43186 whole entry): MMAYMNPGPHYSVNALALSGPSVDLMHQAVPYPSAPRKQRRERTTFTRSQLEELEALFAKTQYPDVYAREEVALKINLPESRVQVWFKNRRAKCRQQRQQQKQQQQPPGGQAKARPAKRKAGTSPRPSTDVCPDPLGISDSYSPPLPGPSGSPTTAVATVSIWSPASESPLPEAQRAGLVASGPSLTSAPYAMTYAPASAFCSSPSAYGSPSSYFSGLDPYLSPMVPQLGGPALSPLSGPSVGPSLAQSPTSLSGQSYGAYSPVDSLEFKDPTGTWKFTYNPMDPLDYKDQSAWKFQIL
sequence,measurement,setting,value
TTTTCT,binding signal,FEV,"1.26 fold enrichment (6-mer frequency, TF over GST control)"
same,binding signal,ETV5,"1.28 fold enrichment (6-mer frequency, TF over GST control)"
same,binding signal,HSF1,"2.46 fold enrichment (6-mer frequency, TF over GST control)"
same,binding signal,SPIC,"1.15 fold enrichment (6-mer frequency, TF over GST control)"
same,binding signal,ELF4,"1.46 fold enrichment (6-mer frequency, TF over GST control)"
same,binding signal,ELK4,"1.32 fold enrichment (6-mer frequency, TF over GST control)"
same,binding signal,ETV2,"1.48 fold enrichment (6-mer frequency, TF over GST control)"
same,binding signal,ELF3,"1.35 fold enrichment (6-mer frequency, TF over GST control)"
same,binding signal,CRX,"1.61 fold enrichment (6-mer frequency, TF over GST control)"
same,binding signal,ETV1,"1.21 fold enrichment (6-mer frequency, TF over GST control)"
same,binding signal,ERF,"1.36 fold enrichment (6-mer frequency, TF over GST control)"
same,binding signal,ETV3L,"1.35 fold enrichment (6-mer frequency, TF over GST control)"
same,binding signal,ETS2,"1.32 fold enrichment (6-mer frequency, TF over GST control)"
same,binding signal,SPDEF,"1.28 fold enrichment (6-mer frequency, TF over GST control)"
same,binding signal,ETV7,"1.42 fold enrichment (6-mer frequency, TF over GST control)"
same,binding signal,ELF5,"1.26 fold enrichment (6-mer frequency, TF over GST control)"
same,binding signal,ETV3,"1.54 fold enrichment (6-mer frequency, TF over GST control)"
same,binding signal,ETV6,"1.32 fold enrichment (6-mer frequency, TF over GST control)"
